This is an account of results in ChEMBL document CHEMBL3988442, “University of Dundee, Small-Polar-MMV Screening Library” (2021).

Among all 69,000 compounds or so, about 10 (0.01%) showed an effect of 50% or more. This is one part of a sample in which strong results are shown more often than they occur.

For this assay, the target named is ClpP1P2 (Mycobacterium tuberculosis (strain ATCC 25618 / H37Rv)) (UniProt P9WPC5+P9WPC3). The experiment in a line: in vitro assay to detect presence of AMC directly proportional to the activity of ClpP1P2. GHDDI collaboration. Set-up: scale not given: direction of the effect not stated beside the values. The following applies: 50 µM. The assay is classed as functional.
`Fc1cnc(N2CCO[C@H]3CN(CC4CCOC4)C[C@H]32)nc1` (stereo not given in full): the Percent Effect was -12.3%.

In the case of `Cc1noc([C@H]2COC[C@H]3CN(C(=O)Cc4cccs4)C[C@H]32)n1`, the Percent Effect was -9.33%.

With `CN(C)S(=O)(=O)N1C[C@H]2CCC[C@@]2(COCC2CC2)C1`, the Percent Effect was 0.536%.

Regarding `CNCCN1C(=O)CC[C@H]2CN(c3cnc4ccccc4n3)CC[C@H]21`, the Percent Effect was -92.8%.

Turning to `CN(C)S(=O)(=O)N1C[C@@H](OCc2ccccn2)[C@H]2OCCC[C@H]21`, the Percent Effect is 14.2%.

For the molecule `CCS(=O)(=O)N1CC[C@@H]2[C@H](COCC3CC3)CN(C)C(=O)[C@@H]2CC1`, the Percent Effect was -4.29%.

Turning to `Cc1ccnn1CCC(=O)N1C[C@H]2CC[C@@H]1CN(CC(=O)N(C)C)C2`, the Percent Effect turned out to be 10.3%.

With `O=C(NCC1CCOCC1)[C@H]1C[C@@H]2CCN(c3nncs3)C[C@@H]2O1`, the Percent Effect was -12.4%.

For the molecule `CC(C)=CCN1C[C@H]2CC[C@@H]1CN(CCC(=O)NCc1ccco1)C2`, the Percent Effect is -17.3%.

With `O=C(N1CCCC1)N1C[C@H]2CC[C@@H]1CN(Cc1ccncc1)C2`, the Percent Effect is -3.97%.

Turning to `Cc1nc(NCC2CC2)nc2c1COCC21CCN(C(=O)C(C)(C)C)C1` (stereo not given), the Percent Effect was found to be 97.5%.

Regarding `COc1cccc(CN2CCCCCC2c2cccs2)c1O` (stereo not given), the Percent Effect was -21.7%.

Turning to `Cc1cnc(CNC(=O)[C@@H]2CC[C@@H]3[C@@H](CCN3Cc3ccco3)O2)cn1`, the Percent Effect was -0.464%.

For `Cc1cccnc1[C@]1(O)CC[C@H]2CN(Cc3cccc(Cl)c3Cl)C[C@H]21`, the Percent Effect came to 0.575%.

Take `CC(=O)N1CCC(c2cncc(N3CCCCCC3)n2)CC1`: the Percent Effect was -8.81%.

Consider `CC(CN1CC[C@@H]2CCCC[C@@H]2C1)n1cnc2ccccc21` (stereo not given in full), for which the Percent Effect was found to be -9.76%.

On to `CN1C[C@H]2CN(C(=O)c3ccc4c(c3)OCO4)CCN2C1=O`, for which the Percent Effect turned out to be -1.11%.

On to `CN(C)CCN1C[C@@H]2OCCN(Cc3cnn(C)c3)[C@@H]2C1`, for which the Percent Effect amounted to 12%.

On to `Cc1cccc(CN2C[C@@H]3CN(C(=O)c4ccsc4)C[C@@H]3C2=O)c1`, for which the Percent Effect was 5.73%.

With `COCCC(=O)N1CCC2(COCc3c(C)nc(NCC4CC4)nc32)C1` (stereo not given), the Percent Effect amounted to 11.8%.

As for `Cc1noc([C@@H]2C[C@H]3CN(Cc4ccc5c(c4)OCO5)C[C@H]3O2)n1`, the Percent Effect was determined as 2.95%.

In the case of `COCCNC(=O)[C@H]1C[C@@H]2CCN(c3ccncn3)C[C@H]2O1`, the Percent Effect is -14.9%.

As for `Cc1ccc(C(=O)N2CC[C@@H]3[C@H]2CCC(=O)N3CCN(C)C)cn1`, the Percent Effect was determined as 15.8%.

With `CCN1CCO[C@@H]2CN(S(=O)(=O)c3cccs3)CC[C@@H]2C1`, the Percent Effect amounted to 1.3%.

Regarding `CC(C)NC(=O)[C@H]1C[C@@H]2[C@@H](C1)OCCN2Cc1nccs1`, the Percent Effect was found to be -14.4%.

Take `O=C(c1ccoc1)N1CC[C@@H]2O[C@@H](COCCN3CCCC3)CC[C@@H]21`: the Percent Effect is 8.08%.

In the case of `Cc1noc([C@]23COC[C@H]2CN(Cc2cc(C)on2)C3)n1`, the Percent Effect is 14.7%.

For `N#Cc1ccccc1C(=O)N1C[C@H]2CC[C@@H]1CN(c1ncccn1)C2`, the Percent Effect is 12.4%.

For the molecule `CCN1CC[C@@]2(C(=O)N3CCOCC3)CCN(C(=O)CC(C)C)CC[C@@H]12`, the Percent Effect was -11.5%.

`O=C1C[C@@H]2[C@H](CCN2Cc2ccco2)N1c1ccsc1`: the Percent Effect is -3.07%.

Consider `O=C(Nc1ccccc1-c1ccccc1)N1C[C@@H]2CNC[C@]2(C(=O)O)C1`, for which the Percent Effect came out at 4.15%.

Regarding `COCCN1C[C@@H]2[C@@H](OC)CCN(S(=O)(=O)c3cccnc3)[C@@H]2C1`, the Percent Effect is -10.6%.

Regarding `COc1ccc(CC(=O)N2C[C@H]3CN(Cc4ccccn4)C[C@H]3C2)cc1`, the Percent Effect was -3.43%.

For `Cc1noc([C@@]23CCO[C@@H]2CCN(C(=O)c2c(C)noc2C)C3)n1`, the Percent Effect is -20.2%.

As for `Cc1noc([C@H]2CC[C@@H]3[C@@H](CCN3S(=O)(=O)C3CC3)O2)n1`, the Percent Effect was 16.5%.

`O=C(c1ccoc1)N1CCO[C@@H]2CNC[C@@H]21`: the Percent Effect was -6.03%.

Take `CCSCCNC(=O)c1ccc(S(=O)(=O)N2C[C@@H]3C[C@H]2CN3)cc1`: the Percent Effect came out at 9.91%.

As to `CCN(Cc1nc2c(cnn2C)c(=O)[nH]1)Cc1cccs1`, the Percent Effect came out at 61.1%.

As to `Cc1cc(CN2CCCC2)cc(Oc2ccc3c(c2)CC(CN)O3)c1` (stereo not given), the Percent Effect is -31.6%.

Consider `CN(C)C(=O)CO[C@H]1CN(Cc2ccoc2)[C@@H]2COC[C@H]12`, for which the Percent Effect was -6.93%.

Take `O=C(CN1C[C@H]2CC[C@@H]1CN(Cc1ccccn1)C2)Nc1ccccc1`: the Percent Effect was -28.1%.

As for `Cc1ccc(CN2CCO[C@@H]3C[C@@H](C(=O)NC(C)C)C[C@H]32)o1`, the Percent Effect was -8.36%.

`CCN(CC)Cc1cc(C(=O)N2CC[C@@]3(O)CCCC[C@H]3C2)c(C)o1`: the Percent Effect was -7.09%.

For `CCCc1nc(N2CCCN3CCC[C@H]3C2)c2cnn(C)c2n1`, the Percent Effect is 7.09%.

On to `Fc1cnc(N2CCO[C@H]3[C@H](OCCN4CCCC4)CC[C@@H]32)nc1`, for which the Percent Effect is -0.916%.

Turning to `CCS(=O)(=O)N1CCC[C@]2(C(=O)N(C)C)CN(c3ncccn3)C[C@@H]2C1`, the Percent Effect was 5.41%.

In the case of `Cc1nc(COC[C@@]23CCC[C@@H]2CN(Cc2cnn(C)c2)C3)cs1`, the Percent Effect amounted to 2.95%.

Turning to `O=C(O)[C@@]12CN(c3cnccn3)C[C@@H]1CN(C1CCOCC1)C2`, the Percent Effect stood at -12.3%.

Consider `C[C@H]1C[C@H]2CN(C(=O)CCc3ccccc3)CC[C@H]2O1`, for which the Percent Effect turned out to be -7.99%.

As to `CC(=O)N1CCC(c2cncc(N3CCOCC3)n2)CC1`, the Percent Effect turned out to be 55.4%.

`CC(=O)N1CCC(c2cncc(N3CCC(O)C3)n2)CC1` (stereo not given): the Percent Effect was -28.1%.

Consider `Cc1ccc2[nH]c(CO[C@H]3CN(c4ccc(C#N)cn4)C[C@H]3F)nc2c1`, for which the Percent Effect was determined as 78.4%.

For the molecule `COc1cc2c(cc1-c1nc3c(cnn3C(C)C(C)C)[nH]1)OCO2` (stereo not given), the Percent Effect is -3.85%.

As to `Cc1nc(CN2C(=O)CC[C@@H]3[C@H]2CCN3C(=O)c2ccccn2)cs1`, the Percent Effect is 2.69%.

Turning to `O[C@@H]1C[C@@](CNCC2CCCC2)(COc2cccnc2)C[C@@H]1O`, the Percent Effect is -0.271%.
